Experimental data reported in PubChem BioAssay.
Where “and” joins values, the source holds several entries; their conditions need not be identical. Identical values can stand only once. Calls of active or inactive are those of the source.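 The calls were made as follows, unless noted: active = thallium flux through the channel raised or lowered by more than 3 SD from vehicle-only wells, actives on both sides; inactive = the rest.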

Legend:
[1] = liver-stage malaria parasite growth inhibition, primary screen, cell-based, HepG2, luciferase luminescence, HepG2 viability (AID 624349; in the data active = parasite load remaining mostly below about 12%, no sharp cut-off; inactive = mostly above about 10%;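 also: 100% = mean of DMSO negative control wells on the same plate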); conditions: P. berghei liver stage in HepG2, luciferase luminescence, concentration not given here; parasite load remaining: stronger effect = lower value; viability: measured here: HepG2 viability without parasites
[2] = Cy5 fluorescence interference with SSB-bound oligo, artefact control for HCV NS3 helicase inhibitor project, biochemical, NIH Clinical Collection, E. coli SSB (AID 743268; call rule not given here)
[3] = test system: Hepatitis C virus NS3 helicase; experiment: HCV NS3 helicase inhibitors, primary screen, biochemical, fluorescence polarization, NIH Clinical Collection (AID 743270; call rule not given here); conditions: NS3 helicase binding to Cy5-dT15 DNA, stronger effect = higher value, concentration not given here
[4] = biological target: Single-stranded DNA-binding protein (Escherichia coli (strain K12)) (UniProt P0AGE0); experiment: E. coli SSB displacement from DNA, counter-screen for HCV NS3 helicase inhibitor project, biochemical, fluorescence polarization, NIH Clinical Collection (AID 743271; in the data active = inhibition above about 28%); conditions: stronger effect = higher value, concentration not given here
[5] = fluorescence interference in NS3h assay format, artefact control for HCV NS3 helicase inhibitor project, biochemical, NIH Clinical Collection (AID 743272; call rule not given here;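 also: HCV NS3 helicase with a Cy5 labelled single stranded DNA probe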); conditions: fluorescence interference counterscreen, stronger effect = lower value
[6] = modulation of C. elegans fzo-1 (AID 1259413; call rule not given here;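 also: fzo-1 mutant C. elegans worms in liquid wells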); conditions: C. elegans fzo-1 modulator screen, mean read-out; stronger effect = higher value
[7] = sensitizers of A549 cells to miR-34 induction, primary screen, imaging, A549 dox-inducible miR-34, nuclei and caspase counts (AID 1347080;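 active = compounds whose cell count with miR-34 switched on is under 0.7 times the count with it off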); conditions: A549 miR-34 inducible, Hoechst nuclei count, 48 h
[8] = viability rescue of complex I mutant cybrids, primary screen, cell-based, galactose medium, ATP luminescence (AID 1645843;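 active = z-score of at least 1.8 in each of two replicates, scored against plate mean and spread of sample wells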;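 also: positive z means more ATP and so rescue of galactose-driven cybrid death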); conditions: complex I mutant cybrid cells, 72 h, stronger effect = higher value
F380Y = experiment: modulators of BK channel variants, profiling panel, selectivity assay, cell-based, U2OS BacMam, thallium flux, beta subunits (AID 1259406); conditions: at 30 µM;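 also: initial slope of Thallos dye fluorescence rise after thallium is added; log ratio against the mean of 0.3% DMSO vehicle wells on the same plate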
F380Y/beta1 = experiment: as above; conditions: at 30 µM
F380Y/beta2Delta = experiment: as above; conditions: at 30 µM
F380Y/beta4 = experiment: as above; conditions: at 30 µM
[9] = biological target: Calcium-activated potassium channel subunit alpha-1 (Homo sapiens) + Leucine-rich repeat-containing protein 26 (Homo sapiens) (UniProt Q12791+Q2I0M4); experiment: as above; conditions: F380Y/Slo1WT/gamma1, at 30 µM
R275C = experiment: as above; conditions: at 30 µM
R275C/beta1 = experiment: as above; conditions: at 30 µM
R275C/beta2Delta = experiment: as above; conditions: at 30 µM
R275C/beta4 = experiment: as above; conditions: at 30 µM
R275C/Slo1WT/beta2 = experiment: as above; conditions: at 30 µM
[10] = survival rescue of mitochondrial mutant cells in low glucose, primary screen, MELAS cybrids, Rieske KO mouse fibroblasts, CellTiter-Glo (AID 1508586;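 active = mean z-score across replicates of 1.96 or higher in either the MELAS or the Rieske mutant cell line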;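 also: z relative to plate mean and SD of compound and empty wells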)
[11] = stronger effect = lower value, cell number ratio, induced over uninduced
[12] = measured here: relative caspase fold change +Dox/-Dox
[13] = measured here: total cells with miR-34 induction, stronger effect = lower value
[14] = measured here: total cells without miR-34 induction
[15] = MELAS cybrid survival, CellTiter-Glo 48 h, stronger effect = higher value
[16] = Rieske KO mouse fibroblast survival, CellTiter-Glo 72 h

Calcium-activated potassium channel subunit alpha-1 (Homo sapiens) + Leucine-rich repeat-containing protein 26 (Homo sapiens), sequence (Q2I0M4 whole entry, looked up, one chain of several): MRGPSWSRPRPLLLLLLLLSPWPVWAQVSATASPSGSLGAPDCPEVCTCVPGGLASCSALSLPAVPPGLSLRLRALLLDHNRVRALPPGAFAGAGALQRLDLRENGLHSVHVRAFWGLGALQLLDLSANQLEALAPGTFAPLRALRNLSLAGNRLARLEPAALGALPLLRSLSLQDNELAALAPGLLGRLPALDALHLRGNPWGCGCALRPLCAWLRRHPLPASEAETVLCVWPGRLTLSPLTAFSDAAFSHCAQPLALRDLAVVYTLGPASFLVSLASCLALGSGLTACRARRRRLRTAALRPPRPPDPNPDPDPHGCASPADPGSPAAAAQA

CC(Cc1ccc(O)c(O)c1)(NN)C(=O)O (stereo not drawn)
2.2 and 3.05: fold change [7, 12]
10100 and 12600: cell count [7, 14]
9190 and 11400: cell count [7, 13]
97.1% and 84.8%: viability [1]
active: log fold change Tl+ flux (R275C) 0.0956
inactive: parasite load remaining [1] 41.4% and 31.2% | fluorescence ratio [2] 1.04 | inhibition [3] -2.27% | inhibition [4] -0.48% | fluorescence ratio [5] 1.05 | mean signal [6] 254 | fold change [7, 11] 0.911 and 0.909 | z-score [8] -1.27 | log fold change Tl+ flux (F380Y) -0.0414 | log fold change Tl+ flux (F380Y/beta1) 0.04 | log fold change Tl+ flux (F380Y/beta2Delta) 0.0399 | log fold change Tl+ flux (F380Y/beta4) 0.0475 | log fold change Tl+ flux [9] 0.00594 | log fold change Tl+ flux (R275C/beta1) 0.024 | log fold change Tl+ flux (R275C/beta2Delta) 0.0162 | log fold change Tl+ flux (R275C/beta4) -0.024 | log fold change Tl+ flux (R275C/Slo1WT/beta2) -0.00513

Cc1c(C(=O)NN2CCCCC2)nn(-c2ccc(Cl)cc2Cl)c1-c1ccc(I)cc1
-0.0666: z-score [10, 16]
inactive: parasite load remaining [1] 23% | fluorescence ratio [2] 0.91 | inhibition [3] 0.66% | fluorescence ratio [5] 0.92 | mean signal [6] 229 | z-score [10, 15] -0.338 | z-score [8] -1.88 and -0.83 | log fold change Tl+ flux (F380Y) 0.00861 | log fold change Tl+ flux (F380Y/beta1) -0.0372 | log fold change Tl+ flux (F380Y/beta2Delta) -0.0265 | log fold change Tl+ flux (F380Y/beta4) -0.0348 | log fold change Tl+ flux [9] -0.0487 | log fold change Tl+ flux (R275C) 0.0781 | log fold change Tl+ flux (R275C/beta1) 0.0181 | log fold change Tl+ flux (R275C/beta2Delta) -0.00675 | log fold change Tl+ flux (R275C/beta4) 0.0297 | log fold change Tl+ flux (R275C/Slo1WT/beta2) 0.0305
70.4%: viability [1]

COc1c(N2C[C@@H]3CCCN[C@@H]3C2)c(F)cc2c(=O)c(C(=O)O)cn(C3CC3)c12
70.8%: viability [1]
inactive: parasite load remaining [1] 52.8% | mean signal [6] 299 | fold change [7, 11] 0.953 | z-score [10, 15] -0.444 and -0.324 | log fold change Tl+ flux (F380Y) 0.00312 | log fold change Tl+ flux (F380Y/beta1) -0.0479 | log fold change Tl+ flux (F380Y/beta2Delta) 0.0707 | log fold change Tl+ flux (F380Y/beta4) 0.0364 | log fold change Tl+ flux [9] 0.0216 | log fold change Tl+ flux (R275C) -0.02 | log fold change Tl+ flux (R275C/beta1) -0.0156 | log fold change Tl+ flux (R275C/beta2Delta) 0.0202 | log fold change Tl+ flux (R275C/beta4) 0.0129 | log fold change Tl+ flux (R275C/Slo1WT/beta2) 0.0157
0.781: fold change [7, 12]
7410: cell count [7, 14]
0.523 and -0.694: z-score [10, 16]
7060: cell count [7, 13]

C[C@H]1O[C@H](O[C@H]2[C@H](O)[C@@H](O)[C@@H](O[C@H]3[C@H](O)[C@@H](O)C(O)O[C@@H]3CO)O[C@@H]2CO)[C@H](O)[C@@H](O)[C@@H]1N[C@H]1C=C(CO)[C@@H](O)[C@H](O)[C@H]1O (stereo partly drawn)
12200: cell count [7, 14]
4.27: fold change [7, 12]
10500: cell count [7, 13]
inactive: parasite load remaining [1] 61.3% and 108% | fluorescence ratio [2] 1.08 | inhibition [3] 4.36% | inhibition [4] 0.67% | fluorescence ratio [5] 1.03 | mean signal [6] 228 | fold change [7, 11] 0.866 | log fold change Tl+ flux (F380Y) -0.0255 | log fold change Tl+ flux (F380Y/beta1) 0.0224 | log fold change Tl+ flux (F380Y/beta2Delta) 0.0097 | log fold change Tl+ flux (F380Y/beta4) 0.039 | log fold change Tl+ flux [9] 0.00221 | log fold change Tl+ flux (R275C) -0.0575 | log fold change Tl+ flux (R275C/beta1) -0.00956 | log fold change Tl+ flux (R275C/beta2Delta) -0.0417 | log fold change Tl+ flux (R275C/beta4) -0.0364 | log fold change Tl+ flux (R275C/Slo1WT/beta2) -0.0206
104% and 111%: viability [1]

NCC(O)c1ccc(O)c(O)c1 (stereo not drawn)
inactive: parasite load remaining [1] 46.6% | fluorescence ratio [2] 1.02 | inhibition [3] -2.27% | inhibition [4] 0.29% | fluorescence ratio [5] 0.99 | mean signal [6] 234 | fold change [7, 11] 1.01 and 0.975 | z-score [8] -1.48 and -0.825 | log fold change Tl+ flux (F380Y) -0.00325 | log fold change Tl+ flux (F380Y/beta1) 0.00151 | log fold change Tl+ flux (F380Y/beta2Delta) -0.00353 | log fold change Tl+ flux (F380Y/beta4) 0.0254 | log fold change Tl+ flux [9] 0.0514 | log fold change Tl+ flux (R275C) 0.0185 | log fold change Tl+ flux (R275C/beta1) 0.035 | log fold change Tl+ flux (R275C/beta2Delta) -0.0293 | log fold change Tl+ flux (R275C/beta4) 0.0502 | log fold change Tl+ flux (R275C/Slo1WT/beta2) 0.093
1.64 and 1.95: fold change [7, 12]
10800 and 8140: cell count [7, 14]
10900 and 7940: cell count [7, 13]
90.4%: viability [1]

Cc1cc(N=CN(C)C)c2ccccc2n1
inactive: log fold change Tl+ flux (F380Y) 0.0195 | log fold change Tl+ flux (F380Y/beta1) 0.00784 | log fold change Tl+ flux (F380Y/beta2Delta) 0.0182 | log fold change Tl+ flux (F380Y/beta4) -0.00491 | log fold change Tl+ flux [9] 0.00683 | log fold change Tl+ flux (R275C) 0.0312 | log fold change Tl+ flux (R275C/beta1) 0.046 | log fold change Tl+ flux (R275C/beta2Delta) 0.0104 | log fold change Tl+ flux (R275C/beta4) 0.0114 | log fold change Tl+ flux (R275C/Slo1WT/beta2) -0.0666

Cc1cc2c(cc1C)CSC(c1ccco1)SC2
inactive: log fold change Tl+ flux (F380Y) -0.0256 | log fold change Tl+ flux (F380Y/beta1) 0.0185 | log fold change Tl+ flux (F380Y/beta2Delta) 0.0283 | log fold change Tl+ flux (F380Y/beta4) -0.0391 | log fold change Tl+ flux [9] 0.00632 | log fold change Tl+ flux (R275C) -0.00435 | log fold change Tl+ flux (R275C/beta1) 0.035 | log fold change Tl+ flux (R275C/beta2Delta) 0.055 | log fold change Tl+ flux (R275C/beta4) 0.0187 | log fold change Tl+ flux (R275C/Slo1WT/beta2) -0.0173

COc1nc(C)nc(Cl)c1NC1=NCCN1
72.6% and 70.2%: viability [1]
inactive: parasite load remaining [1] 85.8% and 79.7% | fluorescence ratio [2] 1.09 | inhibition [3] 4.36% | inhibition [4] 5.29% | fluorescence ratio [5] 1.07 | mean signal [6] 246 | z-score [10, 15] -0.211 and 0.715 | z-score [8] 0.36 and 1.01 and 0.165 | log fold change Tl+ flux (F380Y) -0.00461 | log fold change Tl+ flux (F380Y/beta1) -0.0516 | log fold change Tl+ flux (F380Y/beta2Delta) -0.0248 | log fold change Tl+ flux (F380Y/beta4) -0.00507 | log fold change Tl+ flux [9] -0.00669 | log fold change Tl+ flux (R275C) -0.0325 | log fold change Tl+ flux (R275C/beta1) -0.0423 | log fold change Tl+ flux (R275C/beta2Delta) -0.005 | log fold change Tl+ flux (R275C/beta4) -0.00418 | log fold change Tl+ flux (R275C/Slo1WT/beta2) -0.0114
0.176 and 0.122: z-score [10, 16]
